Measured potencies and affinities stand elsewhere. A number with no mark means an inactive call.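 Rule for the calls: active = compounds whose fitted curve of lowered CTGF expression reaches half effect within a set concentration limit; inconclusive = flat moderate drop in CTGF, or unreliable curve fit; inactive = the rest.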
Assay: YAP1 overexpression rescue of CTGF inhibition – DLD1 cells, RT-qPCR, cherry-pick, mechanism study for YAP1 pathway inhibitor project, dose response (AID 1053127)
Details: DLD1 YAP1-overexpressing, CTGF mRNA qPCR, 24 h; series mostly up to 26 µM; CTGF fold change (delta-delta-Ct), lower = inhibition: at the top concentration

Row | SMILES | CTGF fold change (delta-delta-Ct), lower = inhibition
1 | COc1ccc2c3c(n(C)c2c1)[C@H](CO)N(S(C)(=O)=O)CC31CCN(C(=O)Nc2cccc(F)c2)CC1 | 1.04 unspecified
2 | C[C@H](CO)N1C[C@H](C)[C@H](CN(C)Cc2ccc(Oc3ccccc3)cc2)OCc2ccccc2-c2ccccc2C1=O | 1.45 unspecified [at 23.5 µM]
3 | C[C@H](CO)N1C[C@H](C)[C@@H](CN(C)S(=O)(=O)c2ccc([N+](=O)[O-])cc2)OCc2ccccc2-c2c(n(C)c3ccccc23)C1=O | 1.01 unspecified
4 | O=C([C@H]1[C@H](CO)[C@H]2Cn3c(ccc(-c4ccc(F)cc4)c3=O)[C@H]2N1Cc1cocn1)N1CCCCC1 | 0.918 unspecified
5 | C[C@H]1CN([C@@H](C)CO)C(=O)c2cccc(NC(=O)c3ccc(-c4nccs4)cc3)c2O[C@@H]1CN(C)C(=O)Nc1ccc(C(F)(F)F)cc1 | 0.52 unspecified
6 | Cc1ccc(S(=O)(=O)N[C@H]2C=C[C@H](CC(=O)NCc3ccc(Cl)c(Cl)c3)O[C@H]2CO)cc1 | 0.997 unspecified
7 | COCC(=O)N1CC(=O)N2[C@H](CO)[C@@H](c3ccc(C#CC4CC4)cc3)[C@H]2C1 | 0.911 unspecified
8 | Cc1ccc(S(=O)(=O)N2CC[C@@H]3[C@H]2c2cc(-c4cccc(C(=O)N(C)C)c4)ccc2N[C@@H]3CO)cc1 | 2.06 unspecified [at 23.5 µM]
9 | C[C@@H]1CN([C@H](C)CO)S(=O)(=O)c2ccc(C#Cc3ccccc3F)cc2O[C@@H]1CN(C)C(=O)Cc1cccnc1 | 0.807 unspecified
10 | C[C@@H]1CN([C@@H](C)CO)C(=O)c2ccccc2-c2ccccc2CO[C@H]1CN(C)C(=O)Nc1ccc(-c2ccccc2)cc1 | 0.561 unspecified
11 | CCC(=O)N1Cc2cc(C(=O)NCc3cccc(F)c3)nc(-c3cccc(C4=CCCC4)c3)c2[C@H]1CCO | 1 unspecified
12 | C[C@@H]1CN([C@H](C)CO)C(=O)c2c(c3ccccc3n2C)-c2ccccc2CO[C@@H]1CN(C)Cc1cccc(C(F)(F)F)c1 | 0.675 unspecified [at 23.5 µM]
13 | Cc1cccc(-c2ccc([C@@H]3[C@@H](CO)N4CCCCN(S(=O)(=O)c5ccccc5F)C[C@@H]34)cc2)c1 | 0.962 unspecified
14 | C[C@H](O)C#Cc1ccc([C@H]2[C@@H](CO)N3CCCCN(C(=O)c4ccc5c(c4)OCO5)C[C@@H]23)cc1 | 0.952 unspecified [at 23.5 µM]
15 | O=S(=O)(c1ccccc1)N1CCCCN2[C@H](C1)[C@@H](c1ccc(C#CC3CCCC3)cc1)[C@@H]2CO | 0.946 unspecified
16 | N#C[C@@H]1[C@H](c2ccc(-c3cccc(F)c3)cc2)[C@H](CO)N1C(=O)NC1CCCC1 | 1.04 unspecified
17 | COc1ccc2c3c(n(C)c2c1)[C@@H](CO)N(Cc1ccncc1)CC31CN(C(=O)Nc2cccc(F)c2)C1 | 1.12 unspecified
18 | C[C@H]1CC=CC[C@@H](c2ccc(F)cc2)NC(=O)[C@H](Cc2ccccc2)N(C)C(=O)c2ccccc2O1 (mixture of isomers) | 0.62 unspecified
19 | Cc1ccc(S(=O)(=O)N2CC[C@H]3[C@H](CO)Nc4ccc(-c5cccc(C(=O)N(C)C)c5)cc4[C@H]32)cc1 | 1.09 unspecified
20 | CCC(=O)N1C[C@H](C)[C@@H](OC)CN(C)C(=O)c2cc(NC(=O)Nc3ccc(Cl)cc3)ccc2OC[C@@H]1C | 1.62 unspecified
21 | Cc1ccc(S(=O)(=O)Nc2ccc3c(c2)C(=O)N([C@H](C)CO)C[C@@H](C)[C@H](CN(C)S(=O)(=O)c2cccs2)OCCCC[C@@H](C)O3)cc1 | 1.68 unspecified
22 | COc1ccccc1C#Cc1ccc([C@H]2[C@H](CO)N3CCCCN(C(=O)C4CCC4)C[C@@H]23)cc1 | 0.643 unspecified
23 | O=C(c1cccc(F)c1)N1CCCCN2[C@H](CO)[C@H](c3ccc(C#CC4(O)CCCC4)cc3)[C@@H]2C1 | 0.87 unspecified
24 | C[C@@H]1CN([C@H](C)CO)C(=O)CCCn2nncc2CO[C@@H]1CN(C)C(=O)c1cc(-c2ccccc2)on1 | 0.649 unspecified
25 | C[C@@H]1CN([C@@H](C)CO)C(=O)Cc2cc(NC(=O)C3CCCCC3)ccc2O[C@@H]1CN(C)Cc1ccc(Cl)c(Cl)c1 | 1.43 unspecified [at 23.5 µM]
26 | O=C(c1cccc(F)c1)N1CCCCN2[C@@H](CO)[C@H](c3ccc(C#CC4(O)CCCC4)cc3)[C@@H]2C1 | 0.713 unspecified
27 | C/C=C/c1cccc(-c2nc(C(=O)Nc3nccs3)cc3c2[C@@H](CCO)N(C(=O)NC(C)C)C3)c1 | 1.23 unspecified
28 | COc1ccc([C@H]2C/C=C\C[C@@H](c3ccc4c(c3)OCO4)NC(=O)[C@@H](c3ccccc3)CC(=O)N2)c(OC)c1 | 2.27 unspecified
29 | O=C(CC1CC1)N1CC(=O)N2[C@@H](CO)[C@H](c3ccc(/C=C/c4ccccc4)cc3)[C@@H]2C1 | 1.06 unspecified
30 | CCCC#Cc1ccc([C@@H]2[C@@H](C#N)N(C(=O)CN3CCOCC3)[C@H]2CO)cc1 | 1.04 unspecified [at 23.5 µM]

From PubChem BioAssay AID1053127 (Broad Institute, 2014)
